Screen size: about 370,000 compounds; about 3,000 (0.81%) were called active.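 How the source made its calls: active means activity above about 14% (limit read from the data; passing the limit was not always enough); inactive means the rest.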 What follows is part of a selection rich in actives, with near analogues and random picks from the rest.

For this experiment, the target named is Nuclear receptor subfamily 1 group D member 1 (Homo sapiens) (UniProt P20393). Nature of the experiment: Rev-erbα–DNA interaction modulation – biochemical, FITC-DNA, fluorescence polarization, uHTS, primary screen (AID 1259318).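 Further: 0% = DMSO wells with 35 nM protein and 100% = DMSO wells with 750 nM protein.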 Particulars: Rev-erbα–FITC-DNA binding, 90 min, at 10 µM, active compounds read high. For orientation: In fluorescence polarisation assays a small probe gives low polarisation when free and higher when bound to something large.
Nuclear receptor subfamily 1 group D member 1 (Homo sapiens), sequence (P20393 whole entry, looked up): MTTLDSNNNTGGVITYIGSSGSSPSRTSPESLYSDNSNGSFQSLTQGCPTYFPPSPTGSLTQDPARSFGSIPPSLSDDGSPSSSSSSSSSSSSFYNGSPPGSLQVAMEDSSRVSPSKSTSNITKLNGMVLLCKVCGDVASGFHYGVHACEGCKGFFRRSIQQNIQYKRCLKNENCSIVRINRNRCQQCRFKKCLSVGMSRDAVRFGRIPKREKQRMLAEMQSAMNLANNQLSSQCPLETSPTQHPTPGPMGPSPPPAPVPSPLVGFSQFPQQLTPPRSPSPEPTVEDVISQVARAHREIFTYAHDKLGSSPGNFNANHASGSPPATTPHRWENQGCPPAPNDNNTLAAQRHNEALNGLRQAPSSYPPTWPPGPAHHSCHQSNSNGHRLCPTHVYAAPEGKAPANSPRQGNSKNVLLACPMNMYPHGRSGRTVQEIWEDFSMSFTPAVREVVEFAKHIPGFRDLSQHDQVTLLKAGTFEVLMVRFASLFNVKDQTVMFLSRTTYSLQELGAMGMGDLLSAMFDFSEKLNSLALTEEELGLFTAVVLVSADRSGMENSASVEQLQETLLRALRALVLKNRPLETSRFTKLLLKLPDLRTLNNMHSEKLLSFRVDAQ
Take `Cc1ccc(NC(=O)CSc2sc3c(O)cc(=O)[nH]c3c2C#N)cc1C`: the activity was -17.5% (inactive).

With `CCc1ccc(C(=O)NNC(=O)C2CCN(c3ncnc4sc(C)c(C)c34)CC2)cc1`, the activity was -5.39% (inactive).

For `CCC1CCC2(CC1)NC(=O)N(CC(=O)Nc1ccc(OC)cc1)C2=O` (stereo not given), the activity is -2.27% (inactive).

Regarding `COC(=O)c1ccc(N2CCOCC2)c(NC(=O)c2ccc(Br)o2)c1`, the activity is -3.88% (inactive).

On to `CCOC(=O)CNc1nc2ccccc2n2c(C)nnc12`, for which the activity is 2.94% (inactive).

On to `COc1ccccc1NC(=O)c1cc(N2C(=O)C3C4CCC(C4)C3C2=O)ccc1Cl` (stereo not given), for which the activity is -4.24% (inactive).

As for `COc1cc(OC)cc(-c2c(C#Cc3ccsc3)c3cc(-c4ccc(SC)cc4)ccc3n2C)c1`, the activity is 34.1% (active).

Consider `O=C(CCn1c(SCC(=O)c2ccccc2)nc2ccccc2c1=O)NCc1ccc(F)cc1`, for which the activity is 26.1% (active).

For `CCNC(=O)C1(C)CCCN(C(=O)c2c(C)noc2C)C1` (stereo not given), the activity was -9.88% (inactive).

Take `COc1ccc(C(=O)Nc2cccc(NC(=O)c3ccc(OC)cc3OC)n2)c(OC)c1`: the activity is 22.5% (active).

Take `Cc1cc(C)c2c(-c3ccc(F)cc3)c(C#N)c(=O)n(C)c2n1`: the activity was 56.8% (active).

Regarding `Cc1ccc(-c2noc(CCC(=O)Nc3ccccc3N3CCN(C)CC3)n2)cc1`, the activity was 3.69% (inactive).

For `COCCn1c(C)cc(C(=O)COC(=O)/C=C/c2cccc(OC)c2)c1C`, the activity is 6.09% (inactive).

Consider `O=C(CC1SC(=Nc2ccccc2)N(Cc2ccccn2)C1=O)Nc1cccc(Cl)c1` (stereo not given), for which the activity was 1.93% (inactive).

On to `CC(=O)c1cc(C#N)c(SCC(=O)Nc2nccs2)nc1C`, for which the activity is 30.9% (active).

Turning to `COc1cc(C(=O)OCc2cc(=O)n3ccsc3n2)ccc1OC(C)C`, the activity is -8.61% (inactive).

In the case of `C#CCNc1nc(C(C)C)nc2c1nnn2Cc1ccccc1F`, the activity was 2.17% (inactive).

As to `CCCc1cc(=S)n2c([nH]c3ccccc32)c1C#N`, the activity is -0.23% (inactive).

As to `CCCn1c(N)c(C(=O)CSc2nc3ccccc3c(=O)n2-c2ccc(OC)cc2)c(=O)[nH]c1=O`, the activity was -7.88% (inactive).

For `Cc1cc(NC(=O)CSc2nc(=O)cc(N)n2-c2ccc(F)cc2)no1`, the activity is -4.08% (inactive).

As to `CCOC(=O)c1ccc(NC(=O)c2c(NCc3ccccc3)[nH]c(=O)[nH]c2=O)cc1`, the activity is 19.9% (active).

For `COc1cc(Cl)c(C)cc1NC(=O)COC(=O)c1cc(SC)ccc1Cl`, the activity was 35.7% (active).

As for `CCOC(=O)Cn1c(=O)oc2cc(S(=O)(=O)NCC3CCCO3)ccc21` (stereo not given), the activity is -1.52% (inactive).

In the case of `COc1ccc(CNC(=O)c2cc(=O)c3c(C)cc(C)cc3o2)cc1`, the activity was -1.71% (inactive).

As for `CC(C)(C)c1ccc(/C=C2\SC(=O)N=C2N)cc1`, the activity was 0.2% (inactive).

As to `C[C@H]1O[C@@H](O[C@H]2[C@@H](O)C[C@H](O[C@H]3[C@@H](O)C[C@H](O[C@H]4CC[C@]5(C)C6C[C@@H](O)[C@]7(C)[C@@H](C8=CC(=O)OC8)CC[C@]7(O)C6CC[C@@H]5C4)O[C@@H]3C)O[C@@H]2C)C[C@H](O)[C@@H]1O` (stereo not given in full), the activity is 2.73% (inactive).

On to `COc1ccc(S(=O)(=O)N(C)CC(=O)NCCCN2CCOCC2)cc1Cl`, for which the activity is 3.3% (inactive).

As to `Cc1csc(SCC(=O)Nc2sccc2C#N)n1`, the activity is -1.85% (inactive).

Take `COC(=O)c1ccc(NC(=O)c2cc(Cl)ccc2OC)cc1`: the activity was 46.1% (active).

With `CC(C)N(C(=O)CSc1nc(COc2ccccc2)nc2ccccc12)C(C)C`, the activity was 4.08% (inactive).

For `COCCCNC(=O)CNC(=O)c1nn(-c2ccc(OC)cc2)c(=O)c2ccccc12`, the activity was -5.1% (inactive).

For `O=C(N[C@H]1CC[C@H](CC(=O)N2CCCCC2)O[C@@H]1CO)c1cccc(F)c1`, the activity is 3.8% (inactive).

On to `O=C(Nc1cccc(-n2cnnn2)c1)c1cccnc1`, for which the activity was 1.66% (inactive).

Regarding `CS(=O)(=O)N(Cc1ccccc1)c1ccc(C(=O)NN=C2CCCCCC2)cc1`, the activity was 1.02% (inactive).

As to `CCCn1c(O)c(CN2CCCC(C)C2)c(C)c(C#N)c1=O` (stereo not given), the activity was 8.88% (inactive).

Consider `COc1ccc(/C=C2\SC(=S)N(CCCC(=O)NC3CCCC3)C2=O)cc1OC`, for which the activity was 40.1% (active).

`Cc1cc(Nc2cccc(C)c2C)n2ncnc2n1`: the activity is 0.88% (inactive).

On to `COc1cccc(CN(C)CC(=O)NCc2ccccc2Cl)c1OC`, for which the activity was -3.26% (inactive).

Consider `c1ccc2c(c1)nnn2-c1ccncc1`, for which the activity is 1.17% (inactive).

For `Cc1ccc(NS(=O)(=O)c2cc3c(cc2C)NC(=O)CO3)cc1`, the activity is 10.7% (inactive).

For `COc1cc(OC)cc(-c2c(C#Cc3ccsc3)c3cc(-c4ccc(OC)cc4F)ccc3n2C)c1`, the activity was -0.12% (inactive).

Take `CCc1ccccc1NC(=O)CSc1nnc(-c2cccs2)o1`: the activity is -8.53% (inactive).

Regarding `CC(=O)C1(C)N(O)C(C)(C)C(c2cccs2)=[N+]1[O-]` (stereo not given), the activity was -3.38% (inactive).

With `c1cncc(CNc2ccnc(-c3ccc4c(c3)OCO4)n2)c1`, the activity was 3.58% (inactive).

Take `CCc1ccc(Nc2ncc3c(n2)CC(c2ccco2)CC3=O)cc1` (stereo not given): the activity is 2.68% (inactive).

With `COc1ccc(Cc2nnc(NC(=O)c3ccc(OC)cc3OC)s2)cc1`, the activity is 45.2% (active).

Take `O=C(CSc1ccccn1)N1CCN(S(=O)(=O)c2ccc(Cl)cc2)CC1`: the activity is -4.04% (inactive).

`COC(=O)c1cccc(Cn2ccc3ccc(-c4ccc5ccn(C(=O)c6ccccc6C)c5c4)cc32)c1`: the activity is 40% (active).

As for `CC(C)(C)NC(=O)C(c1cccnc1)N(C(=O)c1cnco1)c1ccc(C(C)(C)C)cc1` (stereo not given), the activity was 0.3% (inactive).

Consider `CCCCNc1c(-c2cccc(Sc3ccc(OC)cc3)c2)nc2ccccn12`, for which the activity was -0.18% (inactive).

Turning to `COc1cc2cc(CN(CCN3CCCC3)C(=O)Nc3ccccc3Cl)c(=O)[nH]c2cc1OC`, the activity was 1.22% (inactive).

Regarding `CC(C)C[C@@H]1Cc2[nH][nH]c(=O)c2[C@H](CCc2ccccc2)O1`, the activity is -3.25% (inactive).

With `O=C(Nn1c(SCc2ccc([N+](=O)[O-])cc2)nc2ccccc2c1=O)c1ccc(F)cc1`, the activity is 0.27% (inactive).

Take `N#C/C(C(=O)N1CCOCC1)=C1/SC(Cc2ccc(F)cc2)C(=O)N1c1ccccc1` (stereo not given): the activity was 5.35% (inactive).

In the case of `COc1ccc(-c2csc3ncnc(N4CCN(S(=O)(=O)c5cccc(F)c5)CC4)c23)cc1`, the activity is 3.12% (inactive).

As for `CCCOc1cc(C)c(S(=O)(=O)n2nnc3ccccc32)cc1C`, the activity is -0.13% (inactive).

`Cc1ccc(N(C(=O)Cc2cccs2)C2C=CS(=O)(=O)C2)cc1Cl` (stereo not given): the activity was 8.02% (inactive).

As for `Cc1cc(Br)cn2c(Cc3ccccc3C(F)(F)F)c(-c3ccc(C#N)cc3)nc12`, the activity was 16.1% (inactive).

Take `Cc1cccc(OCCC(=O)Nc2cc(S(=O)(=O)N3CCCCC3)ccc2N2CCOCC2)c1`: the activity is -0.99% (inactive).

On to `COCCCNc1nc2c(-c3cccc(C)c3)nnn2c2ccc(Cl)cc12`, for which the activity is 52.9% (active).

Source of the values: PubChem BioAssay AID1259318 (Sanford-Burnham Center for Chemical Genomics, 2017).
